Here are results for 40 compounds from PubChem BioAssay (NCATS).

Where “and” joins values, the source holds several entries; their conditions need not be identical. Equal entries are not always repeated. Records with an inconclusive call do not appear. A number with no mark means an inactive call. Calls come from the whole dose curve; as a rule, active = well fitted inhibition curve with a large enough effect in the signal ratio, with a control signal flat (not every such curve was filed as active); inconclusive = small, poorly fitted or top-dose-only effect, or effect the other way, or a change in a side signal; inactive = flat fitted curve, though single readings scatter; the % refers to the signal ratio.
% is set by controls: 0 for no effect and ±100 for the full control effect.

Thyroid hormone receptor beta (Homo sapiens), sequence (P10828 whole entry, looked up): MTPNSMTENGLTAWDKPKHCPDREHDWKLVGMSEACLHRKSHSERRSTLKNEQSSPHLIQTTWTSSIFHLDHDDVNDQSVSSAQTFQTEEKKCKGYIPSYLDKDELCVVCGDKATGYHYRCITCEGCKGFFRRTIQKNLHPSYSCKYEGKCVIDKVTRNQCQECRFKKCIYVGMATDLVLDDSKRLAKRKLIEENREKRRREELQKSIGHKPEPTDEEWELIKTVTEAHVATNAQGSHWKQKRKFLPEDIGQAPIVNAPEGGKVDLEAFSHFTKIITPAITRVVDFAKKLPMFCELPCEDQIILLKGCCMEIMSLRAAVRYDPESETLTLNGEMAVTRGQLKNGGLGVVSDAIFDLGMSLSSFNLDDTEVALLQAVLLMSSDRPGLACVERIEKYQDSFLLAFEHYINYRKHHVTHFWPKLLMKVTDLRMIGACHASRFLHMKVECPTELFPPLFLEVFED

The target in the test is Thyroid hormone receptor beta (Homo sapiens) (UniProt P10828). Kind of test: qHTS assay for small molecule antagonists of thyroid hormone receptor beta signaling (AID 588547).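 Note: cells stimulated with 0.4 nM T3 agonist during compound exposure; series mostly up to about 77 µM.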 Particulars: TR-UAS-bla HEK293, beta-lactamase ratio, antagonist mode, 18 h. The text has this:
NIH Chemical Genomics Center [NCGC] U.S. Environmental Protection Agency [EPA] National Institutes of Environmental Health Sciences [NIEHS] National Toxicology Program [NTP] NCGC Assay Overview Thyroid hormone receptor (TR) belongs to nuclear hormone receptor superfamily. There are two subtypes for TR: TR-alpha and TR-beta. TR-beta plays a major role in regulating plasma cholesterol levels and it mediates the biological activities of thyroid hormone. Screening environmental chemicals on TR-beta signaling will provide important information for the mechanism of compound action.
NCGC Assay Protocol Summary Using a beta-lactamase reporter-gene under control of the TR response element, a cell-based assay [GeneBLAzer TR-UAS-bla-GripTite assay developed by Invitrogen] was used to measure TR-beta signaling in antagonist mode. TR-UAS-bla-GripTite HEK 293 cells were used with assay medium containing 2% charcoal/dextran FBS, 0.1 mM NEAA and 1 mM sodium pyruvate. The assay was performed in clear bottom black Greiner 1536-well plates. Library compounds were measured for their ability to inhibit the reporter gene activity. Compounds were screened in a titration series in 1536-well format. The fluorescence intensity (405 nm excitation, 460/530 nm emission) was measured using an EnVision plate reader. […] Concentration-response titration points for each compound were fitted to the Hill equation yielding concentrations of half-maximal inhibition (IC50) and maximal response (efficacy) values. qHTS protocol for TR-beta beta-lactamase assay in antagonist mode [Step] [Parameter] [Value] [Description] 1. Reagent; 5 uL; 2500 cells/well 2. Incubation; 37 C for 4 hrs 3. Compounds; 23 nL; 0.59 nM to 92 uM 4. Controls (DMSO); 23 nL 5. Agonist (Stimulator); 1uL; T3 at 0.4nM (final) concentrations 6. Incubation; 37 C for 18 hrs 7. Detection reagent; 1 uL of CCF4-dye 8. Incubation; RT for 2 hrs 9. Detection; Fluorescence; Envision plate reader
For `O=C(O)CCCCCCCCC(=O)O`, the activity change % (negative = inhibition) is 3.38%.

Regarding `O[C@@H]([C@H](O)[C@@H](O)CBr)[C@@H](O)CBr`, the activity change % (negative = inhibition) is -6.77%.

As to `CC1=CC(C)(C)Nc2ccccc21`, the activity change % (negative = inhibition) is -25%.

For the compound `Cc1cccc([N+](=O)[O-])c1C`, the activity change % (negative = inhibition) is -0.0299% and -1.89%.

As for `C1OCOCO1`, the activity change % (negative = inhibition) was 5.08%.

As to `Cc1ccc([N+](=O)[O-])cc1N`, the activity change % (negative = inhibition) is 15.7% and 9.17%.

For the compound `COc1ccc2nc(N)sc2c1`, the activity change % (negative = inhibition) is -0.575% and 14.1%.

As to `O=C(O)c1ccccc1C(c1ccc(O)cc1)c1ccc(O)cc1`, the activity change % (negative = inhibition) was 4.41% and 9.59%.

On to `CCCCCCCCOC(=O)c1cc(O)c(O)c(O)c1`, for which the activity change % (negative = inhibition) was -6.19%.

On to `c1ccc2c(c1)c1cccc3ccc4cccc2c4c31`, for which the activity change % (negative = inhibition) was 6.13% and -3.87%.

Take `CCC(O)OC(O)CC` (stereo not given): the activity change % (negative = inhibition) was -5.47% [middle of 4 runs].

For `CCC(C)c1ccccc1O` (stereo not given), the activity change % (negative = inhibition) is -2.64% and 0.537%.

Take `CCCCCCCCO`: the activity change % (negative = inhibition) was -10.6% and 5.6% and -2.56%.

For `Nc1ccc(S(=O)(=O)O)cc1`, the activity change % (negative = inhibition) is -11.7% and 17.4%.

For the compound `O=C1CCc2ccccc2O1`, the activity change % (negative = inhibition) is -1.36%.

Take `Cc1ccc(N)c([N+](=O)[O-])c1`: the activity change % (negative = inhibition) is -3.23%.

In the case of `C/C=C\c1ccc(OC)cc1`, the activity change % (negative = inhibition) is 20.9%.

With `COC(=O)CCCCC(=O)OC`, the activity change % (negative = inhibition) is 22.1% and -0.698% and -15.8%.

Regarding `COc1ccc(/C=C/c2cc(OC)cc(=O)o2)cc1`, the activity change % (negative = inhibition) was -10.8%.

On to `Cc1ccccc1C`, for which the activity change % (negative = inhibition) is 8.96% and 15%.

On to `C=Cc1ccccc1Cl`, for which the activity change % (negative = inhibition) was 9.88%.

As to `O=C(O)CC(C(=O)O)C(CC(=O)O)C(=O)O` (stereo not given), the activity change % (negative = inhibition) was -3.7% and -9.45%.

On to `Nc1ccc(Cl)cc1Cl`, for which the activity change % (negative = inhibition) was -5.09% and -14.9%.

With `CC1=C2[C@H](/C=C(\C)C(=O)O)CC[C@@H](C)[C@H]2CC1`, the activity change % (negative = inhibition) is 11.8%.

For the compound `O=C(O)c1ccc(O)cc1O`, the activity change % (negative = inhibition) was 0.5% and 23.9%.

As to `Cc1ccc([N+](=O)[O-])c(C)c1`, the activity change % (negative = inhibition) is -7.14% and -11%.

As for `c1ccc2scnc2c1`, the activity change % (negative = inhibition) is 10.2%.

As to `O=C1c2ccccc2C(=O)C1c1ccc2ccccc2n1`, the activity change % (negative = inhibition) was -15.6%.

With `COC(=O)c1ccc(C=O)cc1`, the activity change % (negative = inhibition) was 3.66%.

On to `Cc1c(N=C=O)cccc1N=C=O`, for which the activity change % (negative = inhibition) is 2.21% and -0.0232%.

`Cc1cccc(O)c1`: the activity change % (negative = inhibition) is -9.11% and -4.09%.

For the compound `CCCCOCCO`, the activity change % (negative = inhibition) was -4.64% and -15.2%.

For `CC1(C)CC(N=C=O)CC(C)(CN=C=O)C1` (stereo not given), the activity change % (negative = inhibition) was 2.27% and 3.24%.

As for `NC1=NC(S)C2N=CN=C2N1` (stereo not given), the activity change % (negative = inhibition) is 18.1%.

As for `O=NO`, the activity change % (negative = inhibition) is -1.68% and 1.18%.

With `C=CC(C)(CCC=C(C)C)OC(C)=O` (stereo not given), the activity change % (negative = inhibition) is -2.58%.

Regarding `CCCN(CCC)C(=O)SCC`, the activity change % (negative = inhibition) was 0.19% and 8.86%.

In the case of `C=CCOC(=O)c1ccccc1C(=O)OCC=C`, the activity change % (negative = inhibition) was -9.14% and 1.91%.

In the case of `C[Si](C)(C)O[Si](C)(C)O[Si](C)(C)C`, the activity change % (negative = inhibition) was -8.82%.

Take `CCO`: the activity change % (negative = inhibition) was -1.42%.
